Source: PubChem BioAssay (NCI)
This is part of a sample that, as a whole, favours compounds with a hit. Of some 83,000 tested, about 20% had one in any assay.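 For each line, cells grew in 96-well plates with the test compound present at a single concentration for 48 hours.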 Unmarked numbers belong to inactive results. Activity calls are given as the source filed them. How the source made its calls: active means growth percent below 10; inactive means the rest.

Tests used:
Assay in all cases: NCI-60 one-dose screen, 48 h (100 = growth as untreated, 0 = no growth, -100 = all killed)
Conditions in all cases: 10 µM unless noted
SK-MEL-2 melanoma = system: SK-MEL-2 melanoma
EKVX NSCLC = system: EKVX NSCLC
SN12C renal = system: SN12C renal
UO-31 renal = system: UO-31 renal
TK-10 renal = system: TK-10 renal
ACHN renal = system: ACHN renal
CAKI-1 renal = system: CAKI-1 renal
A498 renal = system: A498 renal
CCRF-CEM leukemia = system: CCRF-CEM leukemia
MOLT-4 leukemia = system: MOLT-4 leukemia
SR leukemia = system: SR leukemia
RPMI-8226 leukemia = system: RPMI-8226 leukemia
OVCAR-8 ovarian = system: OVCAR-8 ovarian
OVCAR-5 ovarian = system: OVCAR-5 ovarian
OVCAR-4 ovarian = system: OVCAR-4 ovarian
SK-OV-3 ovarian = system: SK-OV-3 ovarian
IGROV1 ovarian = system: IGROV1 ovarian
OVCAR-3 ovarian = system: OVCAR-3 ovarian
HS 578T breast = system: HS 578T breast
NCI/ADR-RES ovarian = system: NCI/ADR-RES ovarian

Structure (SMILES) | growth (SK-MEL-2 melanoma) | growth (EKVX NSCLC) | growth (SN12C renal) | growth (UO-31 renal) | growth (TK-10 renal) | growth (ACHN renal) | growth (CAKI-1 renal) | growth (A498 renal) | growth (CCRF-CEM leukemia) | growth (MOLT-4 leukemia) | growth (SR leukemia) | growth (RPMI-8226 leukemia) | growth (OVCAR-8 ovarian) | growth (OVCAR-5 ovarian) | growth (OVCAR-4 ovarian) | growth (SK-OV-3 ovarian) | growth (IGROV1 ovarian) | growth (OVCAR-3 ovarian) | growth (HS 578T breast) | growth (NCI/ADR-RES ovarian)
COC(=O)CNC(=O)[C@H](Cc1ccccc1)NCc1ccncc1 | 95.3% | 99.5% | 99.3% | 91.2% | 88.5% | 107% | 99.1% | 88.3% | 86% | 105% | 97% | 91% | 98.3% | 105% | 107% | 80.7% | 104% | 113% | 106% | 103%
CCN1CCN(Cc2cn(CC(=O)Nc3ccc4c(ccn4Cc4ccccc4)c3)nn2)CC1 | 106% | 106% | 104% | 81.3% | 99.2% | 102% | 86.7% | 108% | 7.79% (active) | 101% | 63.5% | 85% | 99.7% | 113% | 97.4% | 92.7% | 105% | 102% | 100% | 108%
COc1ccc(/C=N/NC(=O)CCN2c3ccccc3Sc3ccccc32)cc1 | 95.6% | 79.7% | 88.1% | 66.5% | 111% | 86.6% | 41.5% | 55.7% | 82.7% | 97.8% | 33.8% | 94% | 99.3% | 86.3% | 89.6% | 97.1% | 66.3% | 76.4% | 85.9% | 69.4%
CCOC(=O)c1cc2c(=O)oc3ccccc3c2oc1=O | 78.1% | 111% | 98.3% | 82.7% | 98.6% | 89.8% | 111% | 106% | 88.5% | 87.1% | -26% (active) | 84.7% | 102% | 100% | 96.4% | 102% | 103% | 112% | 100% | 112%
C[C@@H]1CCC[C@H]1CC(N)C(=O)O (some centres undefined) | 132% | 98.4% | 114% | 99% | 130% | 99.5% | -76.8% (active) | 97.9% | 104% | 114% | 108% | 103% | 106% | 105% | 105% | 113% | 114% | 117% | 103% | 104%
C#COc1cccc(Nc2ncnc3ncc(NC(=O)CCl)cc23)c1 | 24.5% [6.25 µM] | 57.1% [6.25 µM] | 3.98% [6.25 µM] (active) | -68.1% [6.25 µM] (active) | -24.2% [6.25 µM] (active) | 7.63% [6.25 µM] (active) | 36.4% [6.25 µM] | 61.8% [6.25 µM] | 23.2% [6.25 µM] | 50.4% [6.25 µM] | 16.2% [6.25 µM] | 52.9% [6.25 µM] | 10.3% [6.25 µM] | 31.5% [6.25 µM] | 32.6% [6.25 µM] | 53.1% [6.25 µM] | -42.4% [6.25 µM] (active) | -56.4% [6.25 µM] (active) | 43.4% [6.25 µM] | 12% [6.25 µM]
Oc1c(Cl)cc(Cl)cc1/C=N/Nc1nnc(N/N=C/c2cc(Cl)cc(Cl)c2O)c2ccccc12 | 51.2% | 10.2% | 20% | 0.684% (active) | 37.8% | 7.55% (active) | -34.7% (active) | -2.98% (active) | 14% | 5.23% (active) | 3.92% (active) | 0.393% (active) | 17.4% | 40.4% | 8.13% (active) | 29.3% | 13.1% |  | 31.6% | 1.78% (active)
CO[C@H]1/C=C(/C)CCC[C@H](C)[C@H](O)[C@@H](C)C(=O)C(C)(C)[C@@H](O)CC(=O)O[C@@H]1/C(C)=C/c1csc(C)n1 | -5.73% (active) | 34% | 38.9% | 21.8% | 18.8% | 50% | 10.8% | 2.04% (active) | 25.7% | 14.6% | 19.6% | 14.2% | 26.7% | 34.6% | 63.7% | 5.27% (active) | 12.8% | -49.9% (active) | -21.3% (active) | -36.7% (active)
